# Screening data (PubChem BioAssay)
# A selection: hits, their analogues and other compounds. The true share with any hit is near 21%.
# Pf growth 48h: P. falciparum growth inhibition at 48 hours (one generation); P. falciparum luciferase growth in erythrocytes, 48 h; Potency, µM (highest dose often 28.7 µM), usual class: inhibitors; 5.9% of 310,000 active
#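 Parasite viability was followed by luminescence of a genomically integrated firefly luciferase. Cultures held 0.1% parasitemia at 2% hematocrit (final), incubated under 5% CO2 at 37 C.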
# SARS PLpro yeast: SARS-CoV PLP inhibition in yeast; S. cerevisiae expressing SARS-CoV PLpro, growth rescue; Potency, µM (top dose mostly 32.9 µM), hits mostly activators; 0.19% of 330,000 active; calls by dose curve; note: nearly all actives have a fitted effect of over 55% in size
# Cycloheximide cs: counter-screen for Shiga toxin inhibitors: cycloheximide protein synthesis inhibition | max response, % | 12% of 300,000 active | cell reporter, cycloheximide protein synthesis inhibition counterscreen; in the data active = max response mostly above about 13%, no sharp cut-off; inactive = mostly below about 14%; note: read at 38.3 µM for the half of the compounds with a filed dose
# Shiga toxin inh: Shiga toxin inhibition; inhibition, % at 38.7 µM; 9.2% of 290,000 active; Vero cells, Shiga toxin protein synthesis inhibition reporter; in the data active = inhibition mostly above about 28%, no sharp cut-off; inactive = mostly below about 43%
# Pf growth 96h: P. falciparum growth inhibition at 96 hour, primary screen for plastid delayed-death inhibitors. P. falciparum luciferase reporter growth, 96 h. Potency, µM (doses to about 28.7 µM), actives largely listed as inhibitors. 6.9% of 320,000 active
#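 P. falciparum expressing integrated firefly luciferase grown in erythrocytes (2% hematocrit, 0.05% parasitemia final) with compounds for 96 hours at 37 C, 5% CO2. Growth inhibition read as loss of luminescence after adding luciferase detection reagent.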
# NS1 function inh: blocks influenza NS1 protein function; Potency, µM (top dose mostly 46.1 µM); 0.4% of 270,000 active; calls by dose curve; note: actives are rising curves; nearly all actives have a fitted effect of over 50% in size
#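 Growth recovery, yeast-based: influenza A NS1 expressed in S. cerevisiae causes slow growth, and suppressors are detected by OD600. The parent strain without NS1 is used as positive control.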
# A number is an active result; 0 = inactive; ? = inconclusive; - = no result shown; [ ] = remark or other dose. Unless noted, calls come from the whole dose curve; as a rule, active = well fitted inhibition curve with a large enough effect; inconclusive = small, poorly fitted or top-dose-only effect, or another doubt; inactive = no such curve, though single readings can be large or run the other way.
SMILES,Pf growth 48h,SARS PLpro yeast,Cycloheximide cs,Shiga toxin inh,Pf growth 96h,NS1 function inh
CC(C)(C)c1ccc(C(=O)N2CCC(=O)N([C@H](COCc3ccc(Cl)cc3)Cc3ccccc3)CC2)cc1,-,-,0,0,-,-
COc1ccccc1/C=C\C=N\NC(=O)c1ccco1,0,0,39,153,0,0
C=CCn1c(C(C)(C)C)nc2ccccc21,0,0,0,0,0,0
O=C(Nc1ccc(F)cc1)C1COc2ccccc2O1 (configuration not stated),0,0,20,0,0,0
Cn1c(C(=O)N2CCOCC2)cc2c(=O)n3ccccc3nc21,0,0,0,0,0,0
CCCCC1CCC(C(=O)Nc2ccc(N3CCOCC3)cc2N2CCOCC2)CC1 (configuration not stated),?,0,-,-,?,-
Cc1sc2ncnc(N3CCC(C(=O)Nc4nc(-c5cccs5)cs4)CC3)c2c1C,?,0,-,-,10µM,-
COc1ccccc1-c1c(C)nn2c(-c3ccccc3)cc(C)nc12,?,0,0,0,?,0
C(=C1/CCCC2=C1Nc1ncnn1C2c1ccccc1)/c1ccccc1 (configuration not stated),12µM,?,0,0,0,?
Cc1c(C(=O)O)oc2ccc(S(=O)(=O)NCc3ccc(F)cc3)cc12,0,0,0,0,0,0
CN1CCC(=O)N([C@H](CSc2ccc(Br)cc2)Cc2ccccc2)CC1,9.3µM,0,0,0,3.3µM,0
Cc1cc(C)cc(-n2c(O)c(C=Nc3ccc(N4CCOCC4)cc3)c(=O)[nH]c2=S)c1,0,0,0,0,0,0
O=C(Cc1ccccc1F)Nc1nc(-c2cccs2)cs1,0,0,37,50,?,0
COc1ccc(C2SCC(=O)N2c2ccc(F)cc2)cc1 (configuration not stated),0,0,0,0,2.6µM,0
COc1cc2c(cc1OC)CN(C(=O)CCNS(=O)(=O)c1ccccc1F)CC2,0,0,0,0,?,0
Cc1ccc(Nc2cc(C)nc3nc(C)nn23)cc1,?,?,0,0,0,?
Cc1ccc(C)c(OCCn2c(=O)c3c(ncn3C3CCCC3)n(Cc3ccccc3)c2=O)c1,12µM,0,0,0,2.6µM,0
COC(c1ccccc1)c1c(-c2ccccc2)nn(C)c1Cl (configuration not stated),13µM,0,0,0,12µM,0
CSc1ccc(C2c3[nH]c4ccccc4c3CCN2C(=O)c2ccnn2C)cc1 (configuration not stated),?,0,35,72,?,0
Cc1ccc2sc(N(CCCN(C)C)C(=O)c3ccc(S(=O)(=O)N4CCCCCC4)cc3)nc2c1C,?,0,-,-,?,-
Cc1nc2ccccn2c1C(=O)N/N=C/c1cc(C)n(-c2ccc(Br)cc2)c1C,?,0,16,0,?,0
CC(=O)/C(=N\Nc1ccccc1)Oc1ccc([N+](=O)[O-])cc1,9.3µM,0,0,0,10µM,0
c1nc(N2CCCCC2)c2[nH]cnc2n1,0,0,0,0,13.1µM,0
CC(C)c1ccc(NC2CCCN(C(=O)CCN3CCOCC3)C2)cc1 (configuration not stated),0,0,0,0,?,0
O=C(Nc1ccccc1)C1=C[C@H](c2csc3ccccc23)C[C@H](OCc2ccc(CO)cc2)O1,?,0,0,0,?,0
SMILES,Pf growth 48h,SARS PLpro yeast,Cycloheximide cs,Shiga toxin inh,Pf growth 96h,NS1 function inh
CCOC(=O)C1=NNC(C(=O)c2ccccc2)C1c1ccc(C)cc1 (configuration not stated),1.65µM,0,0,0,2.08µM,0
CC(=O)Nc1ccc(-c2csc(NC(=O)Cc3cccc(F)c3)n2)cc1,0,0,0,0,0,0
Cc1cc(C)cc(NC(=O)C2CCN(C(=O)[C@@H]3Cc4ccccc4CN3)CC2)c1,0,0,0,0,0,0
COc1ccc(NCC(=O)N/N=C/c2cc([N+](=O)[O-])ccc2N2CCCC2)cc1,0,0,0,0,0,-
COC(=O)c1cc(-c2cccc(OC)c2)n[nH]1,0,0,23.8,49.0,0,0
O/N=C/c1ccc2ccccc2n1,0,0,50,106,0,0
CC(=O)c1ccc(NC(=O)CSc2nnc(NC(=O)C3CC3)s2)cc1,0,0,0,0,?,0
Cc1cccc(C)c1NC(=O)CN(C)CC(=O)Nc1ccccc1Oc1ccccc1,?,0,0,0,11.7µM,-
Cc1ccc(Cn2c(=N)n(CC(=O)c3ccccc3)c3ccccc32)cc1,?,0,0,0,0,0
CSc1nnc(-c2ccc(F)cc2)o1,?,0,0,0,-,0
Cc1ccc(C(=O)Nc2ccnc(-c3cccnc3)n2)cc1,0,0,36,0,0,-
CCOc1cccc(C(=O)Nc2cccc(-c3nc4ncccc4o3)c2C)c1,0,0,0,0,0,0
Cc1ccc(NC(=O)[C@H](NC(=O)[C@@H]2Cc3ccccc3CN2)c2ccccc2)cc1C,0,0,17,0,?,0
COC(=O)C(C)Sc1snnc1-c1ccccc1 (configuration not stated),-,0,0,0,0,0
O=C(Nc1nnc(S(=O)(=O)N2CCOCC2)s1)c1ccccc1,0,0,10.5,0,0,0
CCOC(=O)/C=C(C)\C=C\c1c[nH]c2ccccc12,13.1µM,0,29.7,55.6,0,0
COc1cccc(C(=O)Nc2cccc(-c3nc4ncccc4o3)c2C)c1,0,0,0,0,0,0
C#CCSc1nnc(-c2ccc([N+](=O)[O-])cc2)o1,0[5.75 µM],0,23,58,0[5.75 µM],-
COc1ccc2[nH]c3c(=O)n(Cc4ccc(C(=O)N5CCCC5)cc4)c(=S)[nH]c3c2c1,0,0,0,0,0,-
CC1(C)CC(=O)C(N=Nc2ccc3ncsc3c2)=C(O)C1,0,-,29.0,48.7,0,0
Cn1c(=O)c(=O)n(C)c2cc(S(=O)(=O)NCCOc3ccccc3Cl)ccc21,0,0,0,0,0,-
COc1ccc(OC)c(/C=C/C(=O)NC2=NCCS2)c1,0[1.15 µM],0,0,0,?,0
O=C(Nc1ccncc1)c1ccccc1F,0,0,0,0,0[5.75 µM],0
Cn1c(O)c(N=NC(=O)c2cccc(S(=O)(=O)N3CCCCC3)c2)c2ccccc21,10µM,0,0,0,7.4µM,0
COc1ccc(C2Nc3ccccc3C(=O)N2NS(=O)(=O)c2ccccc2)cc1 (configuration not stated),0,0,0,0,0,-
SMILES,Pf growth 48h,SARS PLpro yeast,Cycloheximide cs,Shiga toxin inh,Pf growth 96h,NS1 function inh
O=C(CNC(=O)c1ccccc1)Nc1ccsc1C(=O)O,0,0,0,0,?,0
CC(=O)N1CCOc2ccc(S(=O)(=O)NCCc3ccccc3)cc21,0,0,0,0,?,0
CNc1nc(N)c([N+](=O)[O-])c(Nc2ccccc2OC)n1,-,0,0,0,0,0
Cc1[nH]n(-c2ccccc2)c(=O)c1/C=N/NC(=O)c1ccccc1F,-,0,25,64,2.3µM,0
O=C1CSC(c2cccc(F)c2)N1c1c(F)cccc1F (configuration not stated),0,0,0,0,0,0
COc1ccccc1N=CC=C1OC(C)(C)C(C)(C)O1,?,0,10,0,0,-
O=C(CSc1ccc2ccccc2n1)c1ccccc1,0,0,53,90,0,0
O=C(CSCc1ccc(F)cc1)NCc1ccc(F)cc1,0,0,0,0,0,-
O=C(COC(=O)C1CC(O)CN1S(=O)(=O)c1ccccc1[N+](=O)[O-])c1ccc[nH]1 (configuration not stated),0,0,-,-,0,-
COc1ccc(CN(C)C(=O)C2CC(=O)N(c3ccc4c(c3)OCCO4)C2)c(OC)c1 (configuration not stated),?,0,-,-,6.57µM,-
